Assay results from PubChem BioAssay (EPA / NIEHS).
Inconclusive results are not listed. Active and inactive are the calls of the source. How the source made its calls, unless noted: active means hit-call score of the fitted dose curve at least 0.9, where 1 is the maximum; inconclusive means response in the unintended direction; inactive means score below 0.9.

Columns and labels:
[1] = CEETOX_H295R_11DCORT: CeeTox H295R High-throughput Steroidogenesis Assay for 11-Deoxycortisol (11DCORT) (AID 2283432; active means hit-call score of the fitted dose curve at least 0.9, where 1 is the maximum; inactive means score below 0.9); conditions: actives raise or lower the signal
Method in brief: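 Human adrenal H295R cells were prestimulated with 10 uM forskolin for 48 h, then exposed to test chemical (0.1% DMSO final) for 48 h. Medium 11-deoxycortisol was quantified by MTBE extraction and HPLC-MS/MS; bidirectional fitting relative to DMSO.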

[2] = biological target: Estrogen receptor beta (Homo sapiens) (UniProt Q92731); experiment: OT_ER_ERbERb_1440: Odyssey Thera (OT) 24-hour HEK293T Protein-Complementation Assay for Estrogen Receptor-beta/-beta Homodimer (AID 2283380);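 further: scored as signal increase over DMSO baseline for both agonists and antagonists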
Chain of Estrogen receptor beta (Homo sapiens) (Q92731 whole entry, looked up, the tested form may be a part): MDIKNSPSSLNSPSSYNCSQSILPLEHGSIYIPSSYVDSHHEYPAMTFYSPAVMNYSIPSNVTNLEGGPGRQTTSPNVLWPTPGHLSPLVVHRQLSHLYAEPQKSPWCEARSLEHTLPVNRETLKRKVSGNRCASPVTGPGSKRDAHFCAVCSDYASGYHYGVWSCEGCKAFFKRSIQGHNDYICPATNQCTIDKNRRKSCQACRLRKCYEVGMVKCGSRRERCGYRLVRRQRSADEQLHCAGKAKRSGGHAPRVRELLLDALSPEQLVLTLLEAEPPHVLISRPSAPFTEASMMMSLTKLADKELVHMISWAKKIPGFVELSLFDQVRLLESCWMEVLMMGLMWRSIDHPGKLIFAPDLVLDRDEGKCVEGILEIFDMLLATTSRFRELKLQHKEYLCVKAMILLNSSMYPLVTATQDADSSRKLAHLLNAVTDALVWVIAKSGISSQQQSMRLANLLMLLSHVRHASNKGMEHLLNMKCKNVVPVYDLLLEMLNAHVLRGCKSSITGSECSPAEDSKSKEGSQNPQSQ
Method in brief: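 HEK293T cells stably expressing ER beta LBD (aa 310-547) homodimer fragment-complementation reporter, dosed 24 h. Cells formaldehyde-fixed, Draq5-stained; gain in nuclear (agonist) or nuclear plus cytoplasmic (antagonist) fluorescence versus DMSO read by laser scanning cytometry.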

[3] = biological target: Estrogen receptor (Homo sapiens) (UniProt P03372); experiment: OT_ERa_GFPERaERE_0480: Odyssey Thera (OT) 8-hour HeLa Transcription Induction Assay for Estrogen Receptor (AID 2283381; active means hit-call score of the fitted dose curve at least 0.9, where 1 is the maximum; inactive means score below 0.9)
Chain of Estrogen receptor (Homo sapiens) (P03372 whole entry, looked up): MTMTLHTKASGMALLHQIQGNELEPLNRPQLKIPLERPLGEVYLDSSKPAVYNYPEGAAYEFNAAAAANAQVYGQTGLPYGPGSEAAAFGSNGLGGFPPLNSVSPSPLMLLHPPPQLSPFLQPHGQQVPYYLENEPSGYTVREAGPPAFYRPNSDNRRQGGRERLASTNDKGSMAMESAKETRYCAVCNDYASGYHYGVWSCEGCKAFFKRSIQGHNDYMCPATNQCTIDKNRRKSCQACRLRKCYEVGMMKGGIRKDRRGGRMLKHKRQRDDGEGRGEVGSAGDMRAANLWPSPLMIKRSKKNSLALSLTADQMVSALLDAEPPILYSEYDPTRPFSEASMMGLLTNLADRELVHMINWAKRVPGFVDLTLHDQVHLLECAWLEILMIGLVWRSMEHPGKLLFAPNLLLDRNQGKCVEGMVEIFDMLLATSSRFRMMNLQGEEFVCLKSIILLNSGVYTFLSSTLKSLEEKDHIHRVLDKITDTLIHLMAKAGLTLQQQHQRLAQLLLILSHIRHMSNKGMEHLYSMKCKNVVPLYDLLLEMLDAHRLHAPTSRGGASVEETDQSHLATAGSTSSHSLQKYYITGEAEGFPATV
Method in brief: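 HeLa cells expressing GFP reporter under estrogen response element, imaged 8 h after dosing. GFP induction quantified by high-content fluorescence microscopy image analysis; gain of signal fitted versus DMSO.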

[4] = biological target: Estrogen receptor (Homo sapiens) (UniProt P03372); experiment: OT_ERa_GFPERaERE_0120: Odyssey Thera (OT) 2-hour HeLa Transcription Induction Assay for Estrogen Receptor (AID 2283382)
Method in brief: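 HeLa cells were dosed for 2 h, then GFP reporter induction was quantified by fluorescence microscopy with high-content image analysis. Gain of signal fitted against DMSO baseline.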

[5] = biological target: Retinoic acid receptor RXR-alpha (Homo sapiens) (UniProt P19793); experiment: OT_NURR1_NURR1RXRa_1440: Odyssey Thera (OT) 24-hour HEK293T Protein Complementation Assay for Nurr1/retinoid X receptor (RXR) (AID 2283386)
Chain of Retinoic acid receptor RXR-alpha (Homo sapiens) (P19793 whole entry, looked up, the tested form may be a part): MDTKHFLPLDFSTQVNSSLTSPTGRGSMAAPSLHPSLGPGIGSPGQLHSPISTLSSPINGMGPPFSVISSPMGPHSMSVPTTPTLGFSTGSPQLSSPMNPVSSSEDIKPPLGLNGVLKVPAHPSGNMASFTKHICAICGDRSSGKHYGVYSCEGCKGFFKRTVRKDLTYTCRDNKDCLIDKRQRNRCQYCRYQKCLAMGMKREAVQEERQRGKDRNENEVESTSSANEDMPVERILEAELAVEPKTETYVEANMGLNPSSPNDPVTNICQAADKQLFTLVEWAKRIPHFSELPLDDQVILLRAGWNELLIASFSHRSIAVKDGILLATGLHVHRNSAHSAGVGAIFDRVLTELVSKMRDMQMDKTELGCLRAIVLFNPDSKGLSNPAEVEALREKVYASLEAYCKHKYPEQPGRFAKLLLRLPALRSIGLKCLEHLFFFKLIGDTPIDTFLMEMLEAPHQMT
Method in brief: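 HEK293T protein-fragment complementation of Nurr1 and RXRα fused to reporter fragments; compounds 24 h. Fluorescence gain from reconstituted reporter fitted versus DMSO.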

[6] = biological target: Peroxisome proliferator-activated receptor gamma (Homo sapiens) (UniProt P37231); experiment: OT_PPARg_PPARgSRC1_0480: Odyssey Thera (OT) 8-hour Protein-Complementation Assay for Peroxisome Proliferator-activated Receptor Gamma / SRC-1 Co-activator (AID 2283387)
Chain of Peroxisome proliferator-activated receptor gamma (Homo sapiens) (P37231 whole entry, looked up, the tested form may be a part): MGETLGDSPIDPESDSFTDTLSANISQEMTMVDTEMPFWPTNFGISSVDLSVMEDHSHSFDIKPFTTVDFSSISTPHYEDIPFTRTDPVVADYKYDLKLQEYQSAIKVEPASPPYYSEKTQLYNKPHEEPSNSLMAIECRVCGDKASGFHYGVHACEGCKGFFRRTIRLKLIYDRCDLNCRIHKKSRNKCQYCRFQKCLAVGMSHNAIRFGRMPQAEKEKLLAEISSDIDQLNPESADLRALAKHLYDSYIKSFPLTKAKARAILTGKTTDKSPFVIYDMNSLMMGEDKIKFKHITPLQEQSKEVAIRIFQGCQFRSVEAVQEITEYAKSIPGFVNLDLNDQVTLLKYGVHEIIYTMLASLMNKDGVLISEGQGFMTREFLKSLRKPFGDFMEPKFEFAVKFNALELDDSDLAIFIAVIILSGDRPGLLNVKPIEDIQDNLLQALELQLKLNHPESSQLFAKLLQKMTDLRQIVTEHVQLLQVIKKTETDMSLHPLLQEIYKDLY
Method in brief: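 Protein-fragment complementation of split Venus YFP reports PPARg/SRC-1 interaction in HEK293T (transfected 48 h before treatment), exposed 8 h. Readout: N/C fluorescence ratio at 488 nm from imaging, Draq5 for segmentation, positive fit relative to DMSO.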

[7] = biological target: Peroxisome proliferator-activated receptor gamma (Homo sapiens) (UniProt P37231); experiment: OT_PPARg_PPARgSRC1_1440: Odyssey Thera (OT) 24-hour Protein-Complementation Assay for Peroxisome Proliferator-activated Receptor Gamma/ SRC-1 Co-activator (AID 2283388)
Method in brief: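 HEK293T cells transiently transfected with PPARg and SRC-1 fused via (Gly4Ser)2 linker to split Venus YFP fragments (IFP1/IFP2) were dosed 24 h; fixed, Draq5-stained, imaged at 488/635 nm; nuclear/cytoplasmic fluorescence ratio scored versus DMSO baseline, gain-of-signal.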

Measured: outcome

CC=CC(=O)C1=C(C)C=CCC1(C)C
inactive: [1]

CCC(C)COC(=O)CC(C)C (configuration not stated)
not listed: [1]
inactive: all other assays above
